# Test results published in ChEMBL document CHEMBL4513216, “Probing the Open Global Health Chemical Diversity Library for Multistage-Active Starting Points for Next-Generation Antimalarials” (ACS Infect Dis, 2020).
# Among all 69,000 compounds or so, about 8,600 (12%) showed an effect of 50% or more. The entries come from a sample that favours strong results as a whole.
# Tested on: Plasmodium berghei
# Experiment: Screen against P. berghei liver stage (PbLuc), transformed with Luciferase, at 10uM
# Format: functional, HepG2
# Settings: tested at 10 uM
row,SMILES,INHIBITION
1,COc1ccc2[nH]cc(C(=O)CNc3nccs3)c2c1,12.8%
2,O=C(NCC(O)c1cccc(F)c1)c1cccnc1O (configuration not stated),50.1%
3,CCN1CCCC1CNCc1cc2ccccc2[nH]c1=O (configuration not stated),-61.5%
4,CC(=O)Nc1nc(C2CCN(C(=O)c3cncs3)CC2)cs1,48.6%
5,CCOCC(=O)N1CCCn2c(CN3CCCCC3)nnc2C1,-1.15%
6,CN(C)CCN1C(=O)CCCC12CCCN(C(=O)c1cc[nH]n1)C2 (configuration not stated),34.5%
7,CNC(=O)c1ccc(OC)c(NCc2noc(-c3cccs3)n2)c1,10%
8,COCCN1CC[C@]2(CN(C(=O)c3ccc[nH]3)C[C@H]2C)C1=O,61.3%
9,Cn1cc(CN2CCCC3(CCN(c4nncs4)C3)C2)cn1 (configuration not stated),22.4%
10,CC(NC(=O)CCCC(=O)c1cccs1)c1nnc2n1CCC2 (configuration not stated),7.12%
11,Cc1nc(CN2CC3(CCN(c4ncc(F)cn4)C3)CC2=O)cs1 (configuration not stated),-30%
12,CC(C)c1cc(N2CCC(N(C)C)C2)n2nccc2n1 (configuration not stated),53.9%
13,CCS(=O)(=O)NCC(=O)N(C1CC1)C1Cc2ccccc2C1,7.39%
14,Cc1ccc(N2CCCC(c3[nH]ncc3Cc3ccccc3)C2)nn1 (configuration not stated),47.2%
15,Cc1ccc(-n2c(O)cc(C)c(C#N)c2=O)c(C)c1,-8.66%
16,c1cnc(N2C[C@H](OCC3CCOCC3)[C@H]3COC[C@H]32)nc1,68.9%
17,CC(C)N(C)Cc1nnc2n1CCN(Cc1ccncc1)CC2,1.28%
18,Cc1ncc(CN2CCC(c3nc4cc(Cl)ccc4o3)CC2)s1,83.3%
19,Cc1cccc(NC(=O)[C@@H]2CCCN2CC(=O)N2CCCCCC2)n1,-3.83%
20,Cn1ccnc1-c1ccc(NCC2COc3ccccc3O2)nn1 (configuration not stated),-9.17%
21,CCCc1nc(C)c(C(=O)NCCNc2ncccn2)s1,19.6%
22,Cc1nnc(CN2CCCC(CCc3ccccc3C(F)(F)F)C2)o1 (configuration not stated),27.2%
23,Cn1cc(-c2nc3c(cc2C(=O)O)CCN(C(=O)C2CC2)CC3)cn1,-27.1%

row,SMILES,INHIBITION
1,O=C(O)c1ccc(Cc2cccc(F)c2)nc1,3.48%
2,O=C1CC(N(C(=O)c2ccc(Cl)c(Cl)c2)C2CC2)C(=O)N1 (configuration not stated),31.8%
3,Cc1nc(C(=O)N2CCN(C(=O)N(C)C)[C@@H]3CS(=O)(=O)C[C@@H]32)cs1,57.8%
4,O=C1OCCC1N1CCN(c2ccccn2)CC1 (configuration not stated),59.3%
5,COCC(=O)N1C[C@@H](O)[C@H](N2CCN(c3ccccc3)CC2)C1,12.39%
6,CCN(CC1CCCO1)C(=O)Nc1cccc(N2CCOCC2)c1 (configuration not stated),54.4%
7,CCN(Cc1noc(C2CCC2)n1)C(=O)c1cnc2ccccc2c1,7.44%
8,COc1ccc2[nH]cc(C3CCN(CCC(N)=O)CC3)c2c1,36.6%
9,CN(Cc1ccc(F)cc1)C(=O)CN1CCCCC1Cn1cncn1 (configuration not stated),48.4%
10,CC(=O)c1cccc(NC(=O)CN2CCCCC2C)c1 (configuration not stated),14%
11,CC(C)C1CN(c2ncccn2)CCC(=O)N1CC1CC1 (configuration not stated),9.63%
12,CCc1c(C(=O)N2CCCC(N(C)C)C2)cnn1C(C)(C)C (configuration not stated),5.7%
13,O=C(c1ccc[nH]1)N1CCc2ncc(Cn3cccn3)n2CC1,25.6%
14,CCc1ccc(C(=O)O)cc1S(=O)(=O)Nc1ccc(=O)n(C)c1,9.16%
15,CC(C)(C)c1nccc(N2CCCCC2CNS(C)(=O)=O)n1 (configuration not stated),16.6%
16,Cn1cnc(S(=O)(=O)N2CCCC2c2ccnc3nccn23)c1 (configuration not stated),23.84%
17,COc1ccc(-c2cc3nc(CCNC(=O)CN(C)C)nn3cn2)cc1,19.4%
18,O=C1CSC(c2ccsc2)c2c(n(C3CCOCC3)[nH]c2=O)N1 (configuration not stated),67.1%
19,Cn1nccc1C1CCN(Cc2csc(-c3ncccn3)n2)CC1,11.1%
20,COCC1(C(=O)N[C@H]2CN(c3ccnc(C)c3)C[C@@H]2C2CC2)CCC1,51.3%
21,Cc1noc(C)c1CNc1cccc(C(=O)N(C)c2ccccc2)c1,59.1%
22,Cn1cnnc1C1CCN(c2cncc(-n3cccn3)n2)CC1,-8.19%
23,Cn1c(=O)oc2cc(Nc3ncc(C#N)cc3Cl)ccc21,58.9%

row,SMILES,INHIBITION
1,CN1CCC(c2cnc(NCc3nccn3C)cn2)CC1,33.2%
2,O=C(Cc1nc(-c2ccncc2)n[nH]1)N1CCOCC1,78.8%
3,Brc1cc(CNCc2nnc3n2CCC3)cs1,13.9%
4,CN(CC(=O)N1CC(C)(C)[C@@](C)(O)C1)Cc1ccncc1,59.1%
5,O=C(c1cnccn1)N1CCCC2(COCCN(CC3CC3)C2)C1 (configuration not stated),37%
6,O=C(c1ccco1)N1C[C@H]2CCCN(Cc3nccs3)[C@H]2C1,1.71%
7,Cc1cscc1C(=O)N1CCCC1CC(=O)c1cnn(C)c1 (configuration not stated),12.7%
8,Cn1cnc(CNC(=O)c2ccccc2-n2cc(CN)cn2)c1,-5.71%
9,CN(CC(=O)Nc1ccncc1)CC1CCCN1c1cccnn1 (configuration not stated),41.4%
10,CN(C)c1cc(CNC(=O)c2cccnc2O)ccn1,9.64%
11,O=C(c1cnc2c(cnn2C2CCCC2)c1)N1CCN(CCO)CC1,24%
12,CN(Cc1cnc(N)nc1)C(=O)c1coc(COc2ccccc2)n1,27.6%
13,Cc1noc(C)c1CC(=O)N1CCC(c2ccn3nccc3n2)CC1,-27.8%
14,Cc1ncoc1C(=O)N1CC[C@@]2(C[C@H](NS(C)(=O)=O)CCO2)C1,35.7%
15,CC(C)=CCN1C[C@@H]2CC[C@H]1CN(CCC(=O)NCc1ccco1)C2,29.7%
16,Cc1ccc(Br)c(S(=O)(=O)NCc2ccnn2C)c1,-24.4%
17,COCCn1cnc2ccc(NC(=O)c3c(C)noc3C)cc2c1=O,35.7%
18,Cn1cc(C2CCCN2C(=O)c2ccc(NC3CC3)nc2)cn1 (configuration not stated),22.25%
19,CN1CC=C(c2noc(CCC(=O)N3CCCC3)n2)CC1,41.6%
20,O=C(CCS(=O)(=O)c1ccccc1)N1CCCC(n2cccn2)C1 (configuration not stated),34.5%
21,COCCN1CCC(C)(c2cc(O)[nH]n2)CC1,9.05%
